# CHO-K1 Ca antag: nonselective inhibitor or artifact in parental CHO-K1 cells | 360,000 tested, 0.6% active | inhibition, % at 3 µM | ATP-induced calcium, Fluo-8 fluorescence | AID 602250;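 active = inhibition above a per-plate cutoff, the plate's mean sample inhibition plus 3 SD, cut at about 24% in these data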;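 note: 0% = DMSO plus EC80 ATP and 100% = DMSO alone without ATP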
# TMEM16A act: activates or potentiates the mouse TMEM16A chloride channel. Q8BHY3. HEK293 TMEM16A/YFP-H148Q/I152L, iodide quench fluorescence; stronger effect = lower value. B-score at 10 µM. 340,000 tested, 0.3% active;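 active = fluorescence-ratio B-score plate-corrected deviation score at least 3 library SD below zero, with starting fluorescence score within 5 deviations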;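 note: channel opened by trigger with iodide after compound preincubation; score built on the fluorescence ratio of max minus min over baseline; more negative score means more quench and so TMEM16A activation or potentiation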
# Target sequence (Q8BHY3 whole entry, looked up): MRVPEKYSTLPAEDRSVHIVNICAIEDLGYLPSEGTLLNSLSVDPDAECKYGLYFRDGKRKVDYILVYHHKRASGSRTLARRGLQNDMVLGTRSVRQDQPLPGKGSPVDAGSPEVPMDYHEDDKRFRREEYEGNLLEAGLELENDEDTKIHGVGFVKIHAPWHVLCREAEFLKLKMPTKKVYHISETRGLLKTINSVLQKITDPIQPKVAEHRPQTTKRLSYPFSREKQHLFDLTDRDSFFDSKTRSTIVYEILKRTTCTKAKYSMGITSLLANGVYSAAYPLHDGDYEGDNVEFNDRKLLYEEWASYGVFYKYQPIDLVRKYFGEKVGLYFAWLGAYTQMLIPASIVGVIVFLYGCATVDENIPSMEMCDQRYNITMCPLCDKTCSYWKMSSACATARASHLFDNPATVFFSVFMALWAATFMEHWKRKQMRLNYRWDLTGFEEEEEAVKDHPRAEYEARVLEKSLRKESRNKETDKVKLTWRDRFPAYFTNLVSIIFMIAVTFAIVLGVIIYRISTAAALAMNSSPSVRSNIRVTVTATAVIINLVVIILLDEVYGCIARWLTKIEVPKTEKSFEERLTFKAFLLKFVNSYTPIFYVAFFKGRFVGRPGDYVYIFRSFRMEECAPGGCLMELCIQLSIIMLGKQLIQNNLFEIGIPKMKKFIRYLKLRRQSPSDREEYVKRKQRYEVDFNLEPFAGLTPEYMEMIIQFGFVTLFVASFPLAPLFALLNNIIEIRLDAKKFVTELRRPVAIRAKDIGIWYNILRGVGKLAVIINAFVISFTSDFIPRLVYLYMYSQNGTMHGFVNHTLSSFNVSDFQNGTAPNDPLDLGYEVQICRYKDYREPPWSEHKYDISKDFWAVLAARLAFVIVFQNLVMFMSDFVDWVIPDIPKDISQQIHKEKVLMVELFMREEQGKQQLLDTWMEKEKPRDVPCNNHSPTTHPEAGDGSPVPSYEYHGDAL
# M1 ag parental: nonselective activator or artifact in parental CHO-K1 cells. activation, % at 3 µM. 360,000 tested, 0.48% active. Fluo-8 calcium fluorescence; scaled to maximal ATP response, vehicle zero; in the data active = activation above about 15%;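 note: untransfected CHO-K1 host cells lacking M1 receptor as counterscreen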
# NTR1 agonist: NTR1 (human) agonism. NTR1-U2OS beta-arrestin-GFP spot imaging, agonist mode. 330,000 tested, 0.17% active. activation, % at 20 µM. P30989;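 active = activation at or above 40% of the spot to cytoplasm intensity ratio, with at least 20 cells analyzed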;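 note: 0% = DMSO without peptide and 100% = 100 nM NTR1 peptide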
# TMEM16A inh: inhibitors of mouse TMEM16A calcium-activated chloride channel | 310,000 tested, 1.2% active | HEK293 TMEM16A/YFP iodide influx fluorescence, ionomycin | normalized B-score (activity score, 25-100; higher = stronger inhibition) at 10 µM;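 active = ratio plate-corrected score three or more library SD toward inhibition, starting fluorescence score within five deviations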;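 note: score derived from kinetic fluorescence span divided by baseline fluorescence per well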
# M1 PAM parental: nonselective activator or artifact in parental CHO-K1 calcium assay; ATP EC20, Fluo-8 calcium fluorescence; 0% at ATP EC20, 100% at ATP max; activation, % at 3 µM; 360,000 tested, 0.02% active; AID 602247;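 active = activation above the run cutoff, the mean activation of all test compounds plus 3 SD, cut at about 40% in these data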;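 note: peak over basal fluorescence ratio in a 140 s read after ATP addition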
# TMEM16A reconf: re-confirmation of mouse TMEM16A chloride channel inhibitors. inhibition, % at 10 µM. HEK293 TMEM16A/YFP-H148Q, iodide quench fluorescence; ionomycin added to raise cell calcium. shares compounds with TMEM16A inh. 2,300 tested, 39% active;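 active = mean duplicate percent inhibition, scaled so buffer wells are 0 and the reference blocker 100, over three buffer SD above buffer mean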
# HEK293 Ca mobil: calcium mobilization counter-screen hit for TMEM16A inhibitor series. shares compounds with TMEM16A inh. TMEM16A/YFP HEK293, Fluo4 calcium mobilization. calcium response (% of ionomycin), % at 10 µM. 2,300 tested, 2% active. AID 652231;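 active = duplicate-averaged calcium signal over 20% of the ionomycin maximum, relative to buffer baseline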;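 note: each well's signal is peak minus trough fluorescence divided by its pre-addition baseline; 0% = buffer wells and 100% = ionomycin wells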
# Parental YFP cnt: counter-screen for TMEM16A inhibitors: effect in parental YFP-HEK293 cells; 2,300 tested, under 10 active; shares compounds with TMEM16A inh; iodide YFP quench, ionomycin; YFP ratio F(max-min)/F0 at 10 µM;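 active = yellow fluorescent protein signal ratio exceeding the buffer control mean by over 5 SD of those controls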;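 note: ratio is mean of duplicate wells from kinetic YFP trace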
# ClC-1 inh: selectivity of TMEM16A inhibitors: inhibition of rat ClC-1 chloride channel | shares compounds with TMEM16A inh | CHO ClC-1-YFP, iodide influx fluorescence quench; iodide control reads 0, buffer control 100 | ratio percent, % at 10 µM | 2,300 tested, under 10 active | AID 652236;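 active = duplicate-mean ratio percent above the mean of iodide-only control wells, which defines zero, plus 5 of their SD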;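 note: higher percent means stronger block of ClC-1 iodide influx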
# * hit, by the source's call; i = inactive; x = not tested or not shown. This is a sample that favours compounds with a hit; in the whole collection about 2.2% have one here.
SMILES,CHO-K1 Ca antag,TMEM16A act,M1 ag parental,NTR1 agonist,TMEM16A inh,M1 PAM parental,TMEM16A reconf,HEK293 Ca mobil,Parental YFP cnt,ClC-1 inh
Nc1[nH]c(C(=O)c2ccccc2)c(-c2ccc(Cl)cc2)c1C(=O)NCc1ccccc1,15,x,0,x,x,1,x,x,x,x
COc1ccc(CCNS(=O)(=O)c2ccc(OC)cc2)cc1,-1,i,1,1,25*,0,i,i,-0.78,-5
COc1ccc(CN2CCN(C(=O)c3cccnc3)CC2)cc1Br,-2,i,3,-1,i,16,x,x,x,x
CCOC(=O)C1(C)CCN1C(=O)c1cc(F)cc(F)c1 (stereo not given),-13,x,1,x,x,21,x,x,x,x
CCC(C)N(C(=O)c1csnn1)C(C(=O)NC(C)(C)C)c1ccccc1 (stereo not given),-13,x,0,3,i,20,i,i,-1.2,2
O=c1c(Sc2ccccc2)c(C(F)(F)F)[nH]n1-c1ccccc1,7,i,5,0,100*,-6,24%*,i,-1,-16
COc1ccc(CNC(=O)CCc2c[nH]c3ccccc23)cc1,0,i,0,-1,100*,-16,i,i,-1.1,-10
COc1ccc(NC(C)=O)cc1NC(C)C(=O)Nc1ccc(S(=O)(=O)N2CCCCC2)cc1 (stereo not given),-12,i,1,-1,x,12,x,x,x,x
COc1ccccc1N1CCN(C(=O)c2oc3ccccc3c2C)CC1,-13,i,5,x,x,0,x,x,x,x
CCn1nc(NS(=O)(=O)c2ccc([N+](=O)[O-])cc2)c2cc3cccc(C)c3nc21,4,i,2,4,25*,2,22%*,i,-0.74,-4
Cn1c(=O)c2ccccc2n(CC(=O)NCCC2=CCCCC2)c1=O,-19,i,5,-2,i,9,x,x,x,x
Cc1ccc(O)c(-c2cc(C(F)(F)F)[nH]n2)c1,10,i,1,7,100*,17,56%*,i,-1.2,-28
CCOc1ccc(-n2c(SCc3ccc([N+](=O)[O-])cc3)nnc2-c2ccccc2)cc1,-7,i,0,5,i,21,x,x,x,x
COc1cccc(C(=O)NC2CCN(C(=O)N3CCCCC3)CC2)c1,15,i,0,-1,25*,-9,i,i,-1,-16
O=C(Cn1c(=O)oc2cc(S(=O)(=O)N3CCCC3)ccc21)Nc1ccccn1,-4,x,1,x,x,7,x,x,x,x
O=C(Nc1ccc(S(=O)(=O)N2CCOCC2)cc1)c1ccc(Cl)c([N+](=O)[O-])c1,-7,i,1,x,x,-1,x,x,x,x
S=C1SCCCN1Cc1ccc(Cl)cc1,-19,x,2,x,x,7,x,x,x,x
COc1cc(/C=C/C(=O)NC(=O)c2ccccc2O)ccc1O,-7,i,1,1,i,1,x,x,x,x
COc1cccc(OC)c1C(=O)Nc1cccc(-c2ccc3nncn3n2)c1,-12,i,1,0,i,10,x,x,x,x
CC(C)(C)OC(=O)CC[C@@H](C(=O)NCCCCCCCCCCC(=O)N1CCN(C(=O)OC(C)(C)C)CC1)n1cc(CCCCCNC(=O)OC(C)(C)C)nn1,-1,i,0,0,i,-4,x,x,x,x
CCCCCSc1nnc(-c2cc(Br)ccc2N)c(=O)[nH]1,-9,i,1,1,25*,11,i,i,-1.2,-11
CCC1Sc2ccccc2N(CC(=O)NC2CC2)C1=O (stereo not given),-9,i,1,1,i,11,x,x,x,x
COc1ccc2cc(C(=O)NCCO)sc(=O)c2c1OC,-12,i,1,1,25*,12,i,i,-1.1,-11
COCCCNC(=O)C1CC(=O)N(Cc2ccc(OC)cc2)C1 (stereo not given),-13,i,0,0,i,4,x,x,x,x
Cc1nc2ccccc2n1CC(O)COc1ccccc1Cl (stereo not given),9,i,12,-1,25*,-8,i,i,-0.99,-13
SMILES,CHO-K1 Ca antag,TMEM16A act,M1 ag parental,NTR1 agonist,TMEM16A inh,M1 PAM parental,TMEM16A reconf,HEK293 Ca mobil,Parental YFP cnt,ClC-1 inh
N#CC1=C2SCC(O)(c3ccccc3)N2C(=O)CC1c1ccccc1 (stereo not given),4,i,3,3,100*,0,16%*,i,-0.95,-16
CC(C)(C)c1ccc(C(=O)NCCC(=O)NCc2ccc(F)cc2)cc1,-1,x,0,x,x,12,x,x,x,x
CCN1CCCSC1=S,-11,x,0,x,x,12,x,x,x,x
COc1cccc(OC)c1C(=O)Nc1ccccc1C(=O)N1CCOCC1,-7,i,1,1,100*,19,i,i,-0.81,-5
O=C(CCCSc1ccc(Cl)cc1)Nc1cc(S(=O)(=O)N2CCOCC2)ccc1O,-7,i,6,0,x,3,x,x,x,x
Cc1noc(C)c1C(=O)Nc1sc(C)c(-c2ccccc2)c1C#N,-30,i,1,8,25*,13,46%*,i,-1.2,-8
O=C(Nc1cccc(S(=O)(=O)Nc2ccccc2F)c1)c1ccc2ccccc2n1,-9,i,3,3,100*,10,i,i,-0.93,-5
O=C(O)Cc1cn(Cc2cccc(Cl)c2)c2ccccc12,3,i,0,0,i,1,x,x,x,x
Nc1ccn([C@@H]2O[C@H](CNCc3ccc(N4CCNCC4)cc3)[C@@H](O)[C@H]2O)c(=O)n1,4,x,0,x,x,7,x,x,x,x
Nn1cnc2c(c1=O)C1(CCCCC1)Cc1ccccc1-2,-7,i,0,5,i,24,x,x,x,x
N#CC1=C(N)OC2=C(CCc3ccccc32)C1c1ccccc1 (stereo not given),-5,i,1,13,100*,18,52%*,i,-1.1,-10

# Screening data (PubChem BioAssay)
